Fam108B inh = counter-screen for RBBP9 inhibitors: inhibitors of mouse Fam108B | recombinant Fam108B, FP-Rh probe fluorescence polarization | hit rate 0.33% among 300,000 | AID 1947 | inhibition, % at 9.51 µM;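 active means inhibition above the screen mean inhibition plus 3 SD, computed separately per campaign, cut at about 18% in these data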;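 further: inhibitors lower polarization as less probe binds the enzyme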
PREPL inhibitor = inhibits the human prolyl oligopeptidase-like enzyme; hit rate 0.68% among 320,000; Q4J6C6; recombinant PREPL, fluorescence polarization activity-based probe; inhibition, % at 5.96 µM; AID 2751;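 further: 0% = enzyme with DMSO and 100% = wells lacking enzyme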
LYPLA1 counter = LYPLA1 (human) inhibition in PME1 counter-screen. inhibition, % at 5.9 µM. hit rate 0.16% among 320,000. recombinant LYPLA1, FP-Rh probe fluorescence polarization. O75608;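 active means inhibition above the mean of all tested compounds plus 3 SD, set per campaign, cut at about 14% in these data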;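 further: inhibitors block serine hydrolase probe labeling of LYPLA1 so polarization falls; 0% = enzyme with DMSO and 100% = wells lacking LYPLA1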
Target sequence (O75608 whole entry, looked up): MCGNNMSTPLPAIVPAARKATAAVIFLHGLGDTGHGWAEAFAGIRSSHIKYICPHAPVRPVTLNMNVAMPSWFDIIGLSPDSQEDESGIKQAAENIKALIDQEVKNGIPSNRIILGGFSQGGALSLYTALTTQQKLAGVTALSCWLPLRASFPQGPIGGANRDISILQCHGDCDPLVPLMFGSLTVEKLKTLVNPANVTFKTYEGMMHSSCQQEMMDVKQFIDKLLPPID
PME-1 inh = blocks human protein phosphatase methylesterase 1 | recombinant PME-1, FP-Rh probe fluorescence polarization | hit rate 0.53% among 320,000 | AID 2130 | Q9Y570 | inhibition, % at 5.9 µM;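 active means inhibition above the campaign mean of all compounds plus 3 SD, cut at about 26% in these data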;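 further: competitive labeling of PME-1 active site by serine hydrolase directed probe; 0% = PME-1 with DMSO and 100% = wells lacking PME-1 enzyme; inhibitors block probe labeling so polarization falls and inhibition rises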
LYPLA2 counter = counter-screen for PME1 inhibitors: inhibitors of human LYPLA2. O95372. recombinant LYPLA2, FP-Rh probe fluorescence polarization. inhibition, % at 5.9 µM. hit rate 0.38% among 320,000. AID 2177;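 active means inhibition above the screen-wide mean plus 3 SD, limit set per campaign, cut at about 26% in these data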;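 further: 0% = LYPLA2 with DMSO and 100% = wells lacking LYPLA2 enzyme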
Target sequence (O95372 whole entry, looked up): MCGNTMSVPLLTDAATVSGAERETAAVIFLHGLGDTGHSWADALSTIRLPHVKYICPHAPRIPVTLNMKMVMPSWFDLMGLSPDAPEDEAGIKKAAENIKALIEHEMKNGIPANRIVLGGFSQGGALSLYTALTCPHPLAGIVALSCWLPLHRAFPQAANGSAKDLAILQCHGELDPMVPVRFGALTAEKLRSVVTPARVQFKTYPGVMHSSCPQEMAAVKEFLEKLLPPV
PREPL inh cf = human PREPL inhibition, confirmation; shares compounds with PREPL inhibitor; recombinant PREPL, fluorescence polarization activity probe; inhibition, % at 5.96 µM; hit rate 67% among 2,000; AID 2803;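 further: 0% = protein with DMSO and 100% = wells lacking protein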
The depositor's hits bear a star. Compounds with a hit are over-represented: about 1.3% of the library has one in this group of screens. Unless noted, no stated cut-off is given here; in the data, active means inhibition above about 43%; inactive means the rest.

`COc1ccc(C(=O)OC(C)C(=O)NC2CCCc3ccccc32)cc1OC` (stereo not drawn) gave PREPL inhibitor 10, LYPLA1 counter 1, PME-1 inh 21 and LYPLA2 counter 1.
NCCCn1c(C(=O)c2cc(Cl)c(N)c(Cl)c2)c2ccc([N+](=O)[O-])cc2[n+]1[O-] was read as Fam108B inh -5, PREPL inhibitor 61*, LYPLA1 counter 0, PME-1 inh 6, LYPLA2 counter -5 and PREPL inh cf 69*.
CCNc1nc(OC)nc(N(OC)S(=O)(=O)c2ccc(C)cc2)n1 was read as Fam108B inh 1, PREPL inhibitor 3, LYPLA1 counter 1, PME-1 inh -2 and LYPLA2 counter 4.
For CCOCCCNC(=O)C(c1ccccc1)N(Cc1ccc2c(c1)OCO2)C(=O)c1ccccc1O (stereo not drawn) the results were Fam108B inh 1, PREPL inhibitor 0, LYPLA1 counter -4, PME-1 inh -1 and LYPLA2 counter -6.
Screening COc1ccc(-c2oc3ncn(CCN4CCOCC4)c(=N)c3c2-c2ccc(OC)cc2)cc1 returned Fam108B inh 5, PREPL inhibitor 48*, LYPLA1 counter 11, PME-1 inh 15, LYPLA2 counter 2 and PREPL inh cf 35.
`COC(=O)CCCC1=CC2=CC(=O)C(C)(OC(=O)c3ccc(Cl)nc3)C(=O)C2=CO1` (stereo not drawn) gave Fam108B inh 8, PREPL inhibitor -1, LYPLA1 counter 1, PME-1 inh 8 and LYPLA2 counter 4.
Screening O=C(O)CCC(=O)N1CCN(c2ccccn2)CC1 returned Fam108B inh -2, PREPL inhibitor 44*, LYPLA1 counter 1, PME-1 inh -3, LYPLA2 counter 4 and PREPL inh cf 3.
For O=C(c1ccoc1)N1CCCC(N2CCN(c3cccc(C(F)(F)F)c3)CC2)C1 (stereo not drawn) the results were Fam108B inh 5, PREPL inhibitor 1, LYPLA1 counter 8, PME-1 inh 3 and LYPLA2 counter 17.
COc1ccc(CCc2nnc(CCC(=O)NCc3cc(C(C)C)no3)o2)cc1 was read as Fam108B inh -1, PREPL inhibitor 7, LYPLA1 counter -2, PME-1 inh 5 and LYPLA2 counter -4.
`Cc1ccc(Cc2c(C)nc3nc(SCC(=O)NCCCN4CCCCCC4)nn3c2C)cc1` gave Fam108B inh -1, PREPL inhibitor 53*, LYPLA1 counter -1, PME-1 inh -2, LYPLA2 counter -4 and PREPL inh cf 42.
CCOC(=O)c1cnc2c(ccc3ccccc32)c1N was read as Fam108B inh -2, PREPL inhibitor 3, LYPLA1 counter 0, PME-1 inh -1 and LYPLA2 counter -4.
`C=CCn1c(SCc2ccccc2Cl)nnc1-c1sc2nc(C)cc(C)c2c1N` gave Fam108B inh 10, PREPL inhibitor 47*, LYPLA1 counter 2, PME-1 inh 8, LYPLA2 counter -9 and PREPL inh cf 42.
`COc1ccc(NC(=O)CCCc2nnc3n(C)c(=O)c4sccc4n23)cc1` gave Fam108B inh 3, PREPL inhibitor 1, LYPLA1 counter -1, PME-1 inh -3 and LYPLA2 counter 6.
Screening CCc1ccc(C2CC(c3ccc(F)cc3)Nc3nc(N)nn32)cc1 (stereo not drawn) returned Fam108B inh 0, PREPL inhibitor 24, LYPLA1 counter -2, PME-1 inh -4 and LYPLA2 counter 0.
`COc1ccccc1Nc1c2c(nc3ccc(N)cc13)CCCC2` gave Fam108B inh 2, PREPL inhibitor 44*, LYPLA1 counter 2, PME-1 inh -7, LYPLA2 counter 3 and PREPL inh cf 27.
`O=C1c2cnc3ncnn3c2CC2c3ccccc3CCN12` (stereo not drawn) gave Fam108B inh 2, PREPL inhibitor 9, LYPLA1 counter 0, PME-1 inh 2 and LYPLA2 counter 2.
Screening COc1ccc(NC(=O)NCCCN2CCN(c3ccccc3F)CC2)cc1 returned Fam108B inh 1, PREPL inhibitor 49*, LYPLA1 counter 3, PME-1 inh -5, LYPLA2 counter 3 and PREPL inh cf 35.
`CC(=O)N1CCC(N(CCN2CCOCC2)C(=S)Nc2cc(C)ccc2C)CC1` gave Fam108B inh 2, PREPL inhibitor 10, LYPLA1 counter 1, PME-1 inh 2 and LYPLA2 counter -4.
For CCN(CCN(C)C)C(=O)C1CCN(S(=O)(=O)c2c(C)noc2/C=C/c2ccccc2F)CC1 the results were Fam108B inh 5, PREPL inhibitor 44*, LYPLA1 counter 3, PME-1 inh 10, LYPLA2 counter 9 and PREPL inh cf 42.
`Cc1cccc2cc(-c3ccccc3)c(-c3ccccc3)c[n+]12` gave Fam108B inh 8, PREPL inhibitor 58*, LYPLA1 counter 4, PME-1 inh 6, LYPLA2 counter 6 and PREPL inh cf 46*.
For COc1ccc(-n2c(CN3CCN(C)CC3)nc3ccc([N+](=O)[O-])cc3c2=O)c(OC)c1 the results were Fam108B inh 6, PREPL inhibitor 25, LYPLA1 counter -5, PME-1 inh -5 and LYPLA2 counter -7.
Nc1[nH]nc2c1NN(c1ccc(Cl)cc1Cl)N2 was read as Fam108B inh 8, PREPL inhibitor 43*, LYPLA1 counter 9, PME-1 inh 10, LYPLA2 counter 8 and PREPL inh cf 13.
Screening Cc1cc(OCC(=O)N(Cc2cccs2)C2CCS(=O)(=O)C2)ccc1Cl (stereo not drawn) returned Fam108B inh -3, PREPL inhibitor 27, LYPLA1 counter -5, PME-1 inh 0 and LYPLA2 counter -4.
CCc1cccc(NC(=O)Cc2ccc(OC)c(OC)c2)c1 was read as Fam108B inh -2, PREPL inhibitor 0, LYPLA1 counter 1, PME-1 inh -7 and LYPLA2 counter 10.
Screening CC(C)CC(c1nnnn1Cc1cccs1)N1CCN(c2nc3ccccc3s2)CC1 (stereo not drawn) returned Fam108B inh 7, PREPL inhibitor 44*, LYPLA1 counter 3, PME-1 inh -1, LYPLA2 counter 3 and PREPL inh cf 33.
CCOc1ccc(-c2cnc(NCc3cccc4ccccc34)n2CCOC)cc1 was read as Fam108B inh 8, PREPL inhibitor 47*, LYPLA1 counter -5, PME-1 inh 4, LYPLA2 counter -1 and PREPL inh cf 43.
